The list is not random: actives were taken first. Their share in the collection is about 19%.
ELG1 repair inh = inhibitors of ELG1-dependent DNA repair in HEK293T cells; HEK293T ELG1-luciferase reporter, luminescence, 16 h; DNA damage induced by 5-fluorouridine; Potency, µM (doses to about 46.1 µM), without a hit: at the highest dose activity change, negative = inhibition, actives largely listed as inhibitors; actives 2.3% (n = 330,000); AID 504467; note: potency is the fitted concentration of half-maximal effect; nearly all actives have a fitted effect of over 55% in size
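Step one: seed 2,000 cells per well. Step two: pin-transfer compound or DMSO alongside 5-fluorouridine. Step three: incubate 16 hr, 37 °C, 5% CO2. Step four: add ONE-Glo, wait 30 min, read luminescence.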
TDP1 inh = TDP1 (human) enzyme inhibition; Q9NUW8; recombinant TDP1, AlphaScreen DNA substrate cleavage; Potency, µM (series often up to 130 µM), without a hit: at the top dose activity change, negative = inhibition, usual class: inhibitors; actives 0.28% (n = 350,000); note: potency is the fitted concentration of half-maximal effect; nearly all actives have a fitted effect of over 40% in size
Target sequence (Q9NUW8 whole entry, looked up): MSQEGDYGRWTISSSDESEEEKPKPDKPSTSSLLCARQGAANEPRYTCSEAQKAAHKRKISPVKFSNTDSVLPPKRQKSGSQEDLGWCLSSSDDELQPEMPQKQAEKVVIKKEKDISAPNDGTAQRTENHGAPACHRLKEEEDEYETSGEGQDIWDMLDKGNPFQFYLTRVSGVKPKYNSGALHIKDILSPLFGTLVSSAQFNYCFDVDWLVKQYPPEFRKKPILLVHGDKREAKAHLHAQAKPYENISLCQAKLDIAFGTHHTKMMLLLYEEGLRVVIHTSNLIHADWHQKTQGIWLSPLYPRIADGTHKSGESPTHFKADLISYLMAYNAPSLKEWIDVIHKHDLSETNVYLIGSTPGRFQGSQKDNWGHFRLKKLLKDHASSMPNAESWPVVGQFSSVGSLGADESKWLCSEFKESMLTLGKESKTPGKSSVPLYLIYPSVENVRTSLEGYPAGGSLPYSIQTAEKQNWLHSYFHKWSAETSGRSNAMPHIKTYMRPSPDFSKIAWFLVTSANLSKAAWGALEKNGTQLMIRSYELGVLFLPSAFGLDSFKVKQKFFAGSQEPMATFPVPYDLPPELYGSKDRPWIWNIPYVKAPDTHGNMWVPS
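AlphaScreen read-out: signal falls as enzyme removes the 3' tyrosine-FITC from a 5'-biotinylated DNA oligo (15 nM, 5 min, RT). Enzyme was E. coli-made recombinant Tdp1 at 1 nM, exposed to compound for 15 min beforehand; beads 10 ug/ml, 10 min.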
IL1B secr inh = inhibitors of inflammasome signaling (IL-1 beta secretion); AID 743279; actives 4.7% (n = 360,000); THP-1 LPS/ATP IL-1B secretion, AlphaLISA, 16 h; hits give low values; activity change, % at 57.5 µM; in the data active = activity change below about -50%; inconclusive = mostly about -30% to -49%
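THP-1 cells pretreated 1 hr with compounds (up to 57.5 uM final), then stimulated with LPS (250 ng/mL final) plus ATP (1.25 mM final); secreted IL-1B measured by AlphaLISA after 16 hr, decreased signal indicating inhibition.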
Giardia killer = Giardia lamblia killing. Giardia lamblia trophozoite viability. actives 0.15% (n = 340,000). activity change, % at 7.66 µM, hits read low; in the data active = activity change below about -80%; inconclusive = between about -30% and that limit;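 note: parasites exposed to compound for two days anaerobically before the ATP read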
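Trophozoite viability was measured as ATP-dependent luminescence, read 15-30 min after reagent addition. Before that, parasites at 100 cells/well were exposed to compounds for 48 h, anaerobically, at 37 deg C.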
TDP1 cell CPT = growth inhibition of DT40 Tdp1-/-;hTDP1 cells with camptothecin (screen for TDP1 inhibitors). AID 686979. actives 12% (n = 420,000). Potency, µM (top dose mostly 46.2 µM), inactives show top-dose activity change, negative = growth inhibition, actives largely listed as inhibitors. chicken DT40 Tdp1-/-;hTDP1 cells + 20 nM CPT, ATP luminescence, 48 h; note: potency is the fitted concentration of half-maximal effect; nearly all actives have a fitted effect of over 55% in size
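Cell growth measured by CellTiter-Glo luminescence after a minimum 48 h, 37 C compound exposure with 20 nM CPT in Tdp1-knockout DT40 cells stably expressing hTDP1, seeded 400/well; qHTS titration format.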
TDP1 cell noCPT = qHTS for Inhibitors of human tyrosyl-DNA phosphodiesterase 1 (TDP1): qHTS in cells in absence of CPT. Potency, µM (series often up to 46.2 µM), for inactives: top-dose activity change, negative = growth inhibition, hits mostly inhibitors. DT40 Tdp1-/- hTDP1 cells, no CPT, ATP luminescence, 48 h. actives 15% (n = 420,000); note: potency is the fitted concentration of half-maximal effect; nearly all actives have a fitted effect of over 55% in size
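Luminescent ATP content (CellTiter-Glo) served as the growth readout. Knockout chicken DT40 cells expressing human TDP1 were exposed to compounds without camptothecin for a minimum 48 hr at 37 °C.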
The depositor's hits bear a star; [ ] = another dose, or the depositor's remark. Unless noted, calls come from the whole dose curve; as a rule, active = well fitted curve in the direction sought with a large enough effect; inconclusive = small, poorly fitted or top-dose-only effect, or another doubt; inactive = no such curve, though single readings can be large; an effect the other way counts as inactive or inconclusive. % is set by controls: 0 for no effect and ±100 for the full control effect.

Screening Cn1c(SSc2ccc(-c3cccnc3)n2C)ccc1-c1cccnc1 returned IL1B secr inh -98*, Giardia killer -3, TDP1 cell CPT inconclusive and TDP1 cell noCPT inconclusive.
COc1ccc(NC(=O)C2CCCCC2)cc1S(=O)(=O)N1CCOCC1 was read as ELG1 repair inh -10%, TDP1 inh 1%, IL1B secr inh 26, Giardia killer 6, TDP1 cell CPT 9% and TDP1 cell noCPT -18%.
`COC(=O)CCC(C(=O)CN1C(=O)c2ccccc2C1=O)N1C(=O)c2ccccc2C1=O` (stereo not given) gave IL1B secr inh 0, Giardia killer -9, TDP1 cell CPT inconclusive and TDP1 cell noCPT inconclusive.
COc1ccc2cc3c(N)nn(C(=O)c4cccc([N+](=O)[O-])c4)c3nc2c1 was read as ELG1 repair inh 2.3µM*, TDP1 inh 0%, IL1B secr inh -11, Giardia killer -24, TDP1 cell CPT inconclusive and TDP1 cell noCPT inconclusive.
Cc1ccc(NS(=O)(=O)c2ccc(C(=O)N3CCN(c4ncccn4)CC3)cc2)cc1 was read as ELG1 repair inh 5.8µM*, TDP1 inh 7%, IL1B secr inh -1, Giardia killer -12, TDP1 cell CPT inconclusive and TDP1 cell noCPT 7.3µM*.
For CCN1C(=O)c2ccccc2Sc2ccc(NC(=O)c3ccc(Cl)cc3)cc21 the results were TDP1 inh 2%, TDP1 cell CPT 0% and TDP1 cell noCPT -9%.
Screening Cc1ccc(NC(=O)Cc2ncc(C(F)(F)F)cc2Cl)cc1Cl returned ELG1 repair inh 10%, TDP1 inh -2%, IL1B secr inh -2, Giardia killer -14, TDP1 cell CPT inconclusive and TDP1 cell noCPT inconclusive.
Screening CC(C)(C)OC(=O)N1CCc2onc(-c3ccc(-n4cc(C5=CCCCC5)nn4)cc3)c2C1=O returned IL1B secr inh 29, TDP1 cell CPT inconclusive and TDP1 cell noCPT inconclusive.
Screening CCOC(=O)c1ccc(NC(=O)CCCn2c(=O)c3cccn3c3cccnc32)cc1 returned TDP1 inh 3%, TDP1 cell CPT inconclusive and TDP1 cell noCPT 18µM*.
`COc1ccc(N2CCN(CCC(N)=O)CC2)cc1` gave ELG1 repair inh 5%, TDP1 inh 2%, IL1B secr inh 3, Giardia killer -11, TDP1 cell CPT 2% and TDP1 cell noCPT -2%.
CCCCCCCN1CCC(=O)N([C@H](CO)CC(C)C)CC1 was read as ELG1 repair inh 7%, IL1B secr inh -1, Giardia killer -3, TDP1 cell CPT inconclusive and TDP1 cell noCPT 23µM*.
`O=C(C[C@H]1C[C@@H]2c3cc(NS(=O)(=O)c4ccccc4)ccc3O[C@@H]2[C@H](CO)O1)NC1CCCC1` gave IL1B secr inh 7, TDP1 cell CPT -28% and TDP1 cell noCPT -26%.
Screening CN(CCc1ccccc1)C(C(=O)Nc1ccc2c(c1)OCCO2)c1ccnc2ccccc12 (stereo not given) returned IL1B secr inh -18, TDP1 cell CPT inconclusive and TDP1 cell noCPT inconclusive.
`Cc1ccc(C)c(S(=O)(=O)N2CCN(C(=O)c3cc(S(=O)(=O)NCc4ccccc4)ccc3C)CC2)c1` gave ELG1 repair inh inconclusive, TDP1 inh 1%, IL1B secr inh inconclusive, Giardia killer -9, TDP1 cell CPT 23µM* and TDP1 cell noCPT inconclusive.
For O=[N+]([O-])c1cc(S(=O)(=O)Oc2ccccc2)ccc1Cl the results were IL1B secr inh -101*, Giardia killer 15, TDP1 cell CPT 0.58µM* and TDP1 cell noCPT 0.58µM*.
COc1cccc(NC(=O)C(C)Sc2nnc(C3CC3)n2C2CC2)c1 (stereo not given) was read as ELG1 repair inh 1%, TDP1 inh 0%, IL1B secr inh 6, Giardia killer 23, TDP1 cell CPT -21% and TDP1 cell noCPT 0%.
Screening Oc1cccc(-c2nc3ccc4ccccc4c3c3c2CCC3)c1 returned ELG1 repair inh inconclusive, TDP1 inh -1%, IL1B secr inh 0, Giardia killer 4, TDP1 cell CPT inconclusive and TDP1 cell noCPT 21µM*.
COc1ccc(NC(=O)C[C@H]2C(=O)N(c3ccccc3)C[C@@H]2Cc2ccccc2)cc1 was read as IL1B secr inh -23, TDP1 cell CPT -23% and TDP1 cell noCPT inconclusive.
For COc1ccc(Cn2ccc3nc(C)c(C(=O)NCc4ccc(SC)cc4)cc3c2=O)cc1 the results were TDP1 inh 5%, TDP1 cell CPT -4% and TDP1 cell noCPT inconclusive.
Screening c1ccc(CN2CCN(C3=Nc4cccc5cccc3c45)CC2)cc1 returned ELG1 repair inh inconclusive, TDP1 inh 7%, IL1B secr inh -90*, Giardia killer 0, TDP1 cell CPT inconclusive and TDP1 cell noCPT inconclusive.
COc1ccc2cc(C(=O)C3CCCN(C(=O)c4cncs4)C3)ccc2c1 (stereo not given) was read as ELG1 repair inh -1%, TDP1 inh 5%, IL1B secr inh -18, Giardia killer 4, TDP1 cell CPT 18µM* and TDP1 cell noCPT 12µM*.
Screening COC(=O)C1=C[C@@H](C(=O)OC)[C@@H]2C3=C(C(=O)C2(C)C)[C@H](C)n2c(=O)n(C)c(=O)n2[C@@H]3C1 returned TDP1 inh 16% and Giardia killer 0.
`Cc1ccc(Cn2ncc3c(N4CCN(Cc5ccc(Cl)cc5)CC4)ncnc32)cc1` gave ELG1 repair inh 5.8µM*, TDP1 inh 6%, IL1B secr inh 13, Giardia killer -16, TDP1 cell CPT 18µM* and TDP1 cell noCPT 16µM*.
Screening CCCNC(=O)N1c2ccccc2Sc2ccccc21 returned ELG1 repair inh -17%, TDP1 inh 5%, IL1B secr inh -1, Giardia killer 9, TDP1 cell CPT -10% and TDP1 cell noCPT inconclusive.
COc1ccc(NC(=S)Nc2cc(-c3ccccc3)[nH]n2)cc1Cl was read as ELG1 repair inh inconclusive, TDP1 inh 7%, IL1B secr inh inconclusive, Giardia killer 23, TDP1 cell CPT 22µM* and TDP1 cell noCPT inconclusive.
COc1cc(/C=c2\s/c(=C\C(=O)C(C)(C)C)[nH]c2=O)cc(OC)c1OC was read as ELG1 repair inh inconclusive, TDP1 inh 6%, IL1B secr inh 8, Giardia killer -5, TDP1 cell CPT inconclusive and TDP1 cell noCPT inconclusive.
`CCOC(=O)C1CCCN(S(=O)(=O)c2ccc3c(c2)oc(=O)n3C)C1` (stereo not given) gave TDP1 inh -7%, TDP1 cell CPT -9% and TDP1 cell noCPT inconclusive.

Assay outcomes deposited in PubChem BioAssay by National Center for Advancing Translational Sciences (NCATS).
